According to the supplement of paper PMC6089552:
Among all 3,200 compounds or so, about 300 (9.4%) showed activity. This is one part of a sample in which actives are shown more often than they occur. Unmarked numbers belong to inactive results.

Test system: A673/TR/shEF
Experiment: cell viability (LOESS-normalised, relative to median of negative controls) (log2 ratio); higher = more viable cells (less compound effect), active = hit call of the paper (over 3 MAD below the median)
Details: treatment time: 72 h
Summary of the method: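 A673/TR/shEF Ewing sarcoma cells were plated at 1,500 per well in 384-well plates and cultured with or without doxycycline, added 24 h before compounds, to induce EWS-FLI1 shRNA knockdown. Library compounds at two or more concentrations, alongside DMSO controls, were applied for three days. Cell viability was measured by CellTiter-Glo luminescence on an Envision reader. Readings were LOESS-corrected per plate, divided by the median of negative controls and log2-transformed, and hits were wells lying at least three median absolute deviations from the median of all screened wells.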

[1] = 0.103 µM, library screen: screen3, EWS-FLI1 expression: high (no doxycycline)
[2] = 0.103 µM, library screen: screen3, EWS-FLI1 expression: low (doxycycline-induced shRNA knockdown)
[3] = 0.308 µM, library screen: screen3, EWS-FLI1 expression: high (no doxycycline)
[4] = 0.308 µM, library screen: screen3, EWS-FLI1 expression: low (doxycycline-induced shRNA knockdown)
[5] = 0.926 µM, library screen: screen3, EWS-FLI1 expression: high (no doxycycline)
[6] = 0.926 µM, library screen: screen3, EWS-FLI1 expression: low (doxycycline-induced shRNA knockdown)
[7] = 2.8 µM, library screen: screen3, EWS-FLI1 expression: high (no doxycycline)
[8] = 2.8 µM, library screen: screen3, EWS-FLI1 expression: low (doxycycline-induced shRNA knockdown)
[9] = 8.3 µM, library screen: screen3, EWS-FLI1 expression: high (no doxycycline)
[10] = 8.3 µM, library screen: screen3, EWS-FLI1 expression: low (doxycycline-induced shRNA knockdown)
[11] = 25 µM, library screen: screen3, EWS-FLI1 expression: high (no doxycycline)
[12] = 25 µM, library screen: screen3, EWS-FLI1 expression: low (doxycycline-induced shRNA knockdown)
[13] = 0.25 µM, library screen: screen2, EWS-FLI1 expression: high (no doxycycline)
[14] = 0.25 µM, library screen: screen2, EWS-FLI1 expression: low (doxycycline-induced shRNA knockdown)
[15] = 2.5 µM, library screen: screen2, EWS-FLI1 expression: high (no doxycycline)
[16] = 2.5 µM, library screen: screen2, EWS-FLI1 expression: low (doxycycline-induced shRNA knockdown)
[17] = 0.25 µM, library screen: screen1, EWS-FLI1 expression: high (no doxycycline)
[18] = 0.25 µM, library screen: screen1, EWS-FLI1 expression: low (doxycycline-induced shRNA knockdown)
[19] = 2.5 µM, library screen: screen1, EWS-FLI1 expression: high (no doxycycline)
[20] = 2.5 µM, library screen: screen1, EWS-FLI1 expression: low (doxycycline-induced shRNA knockdown)
[21] = 0.025 µM, library screen: screen1, EWS-FLI1 expression: high (no doxycycline)
[22] = 0.025 µM, library screen: screen1, EWS-FLI1 expression: low (doxycycline-induced shRNA knockdown)
[23] = 25 µM, library screen: screen1, EWS-FLI1 expression: high (no doxycycline)
[24] = 25 µM, library screen: screen1, EWS-FLI1 expression: low (doxycycline-induced shRNA knockdown)

SMILES: O=C(c1cc(Cc2n[nH]c(=O)c3ccccc23)ccc1F)N1CCN(C(=O)C2CC2)CC1
- cell viability (log2) [1]: -0.00614
- cell viability (log2) [2]: 0.0146
- cell viability (log2) [3]: -0.0732
- cell viability (log2) [4]: -0.0144
- cell viability (log2) [5]: 0.00937
- cell viability (log2) [6]: 0.0508
- cell viability (log2) [7]: -0.137
- cell viability (log2) [8]: 0.0104
- cell viability (log2) [9]: -0.158
- cell viability (log2) [10]: -0.00135
- cell viability (log2) [11]: -0.244 (active)
- cell viability (log2) [12]: -0.143 (active)

SMILES: CN1CCCC(n2nc(Cc3ccc(Cl)cc3)c3ccccc3c2=O)CC1 (stereo not drawn)
- cell viability (log2) [1]: 0.00451
- cell viability (log2) [2]: 0.0233
- cell viability (log2) [3]: 0.0154
- cell viability (log2) [4]: 0.0686
- cell viability (log2) [5]: 0.0285
- cell viability (log2) [6]: 0.0485
- cell viability (log2) [7]: 0.0385
- cell viability (log2) [8]: 0.0809
- cell viability (log2) [9]: 0.0197
- cell viability (log2) [10]: 0.0247
- cell viability (log2) [11]: -0.00429
- cell viability (log2) [12]: -0.0202

SMILES: CC(=O)[C@H]1CCC2C3CC=C4C[C@@H](OS(=O)(=O)O)CC[C@]4(C)C3CC[C@@]21C (stereo partly drawn)
- cell viability (log2) [13]: 0.147
- cell viability (log2) [14]: 0.0952
- cell viability (log2) [15]: 0.0185
- cell viability (log2) [16]: -0.0104

SMILES: COc1ccc(-c2coc3c(OC)c(OC)cc(OC)c3c2=O)cc1
- cell viability (log2) [17]: 0.0837
- cell viability (log2) [18]: 0.0693
- cell viability (log2) [19]: 0.102
- cell viability (log2) [20]: 0.078

SMILES: CCOc1ccccc1N1C(=O)c2cccc3cccc(c23)C1=O
- cell viability (log2) [17]: 0.0619
- cell viability (log2) [18]: 0.0408
- cell viability (log2) [19]: 0.058
- cell viability (log2) [20]: 0.0712

SMILES: CCc1nc(N)nc(N)c1-c1ccc(Cl)cc1
- cell viability (log2) (0.025 µM, library screen: screen2, EWS-FLI1 expression: high (no doxycycline)): 0.129
- cell viability (log2) (0.025 µM, library screen: screen2, EWS-FLI1 expression: low (doxycycline-induced shRNA knockdown)): 0.0541
- cell viability (log2) [1]: 0.0417
- cell viability (log2) [2]: 0.0477
- cell viability (log2) [17]: 0.0408
- cell viability (log2) [18]: 0.123
- cell viability (log2) [13]: 0.112
- cell viability (log2) [14]: 0.0163
- cell viability (log2) [3]: 0.0837
- cell viability (log2) [4]: 0.135
- cell viability (log2) [5]: 0.0823
- cell viability (log2) [6]: 0.107
- cell viability (log2) [19]: 0.0817
- cell viability (log2) [20]: 0.0354
- cell viability (log2) [15]: 0.122
- cell viability (log2) [16]: 0.129
- cell viability (log2) [7]: 0.0808
- cell viability (log2) [8]: 0.046
- cell viability (log2) [9]: 0.0995
- cell viability (log2) [10]: 0.0615
- cell viability (log2) (25 µM, library screen: screen2, EWS-FLI1 expression: high (no doxycycline)): 0.0523
- cell viability (log2) (25 µM, library screen: screen2, EWS-FLI1 expression: low (doxycycline-induced shRNA knockdown)): -0.0463
- cell viability (log2) [11]: 0.153
- cell viability (log2) [12]: 0.146

SMILES: Cc1ccc(-c2nn(C(C)(C)C)c3ncnc(N)c23)cc1
- cell viability (log2) [21]: 0.00835
- cell viability (log2) [22]: -0.00557
- cell viability (log2) [17]: 0.0184
- cell viability (log2) [18]: 0.0452
- cell viability (log2) [19]: -0.0765
- cell viability (log2) [20]: 0.104
- cell viability (log2) [23]: -0.108 (active)
- cell viability (log2) [24]: -0.07

SMILES: CC(C)(C)n1nc(-c2ccc(Cl)cc2)c2c(N)ncnc21
- cell viability (log2) [21]: 0.227
- cell viability (log2) [22]: -0.0277
- cell viability (log2) [17]: 0.174
- cell viability (log2) [18]: 0.0475
- cell viability (log2) [19]: -0.388 (active)
- cell viability (log2) [20]: 0.0249
- cell viability (log2) [23]: -0.453 (active)
- cell viability (log2) [24]: -0.00123

SMILES: C=CC(=O)N1CCC[C@@H](n2nc(-c3ccc(Oc4ccccc4)cc3)c3c(N)ncnc32)C1
- cell viability (log2) [1]: -0.0901
- cell viability (log2) [2]: 0.0229
- cell viability (log2) [3]: -0.0466
- cell viability (log2) [4]: 0.0297
- cell viability (log2) [5]: 0.021
- cell viability (log2) [6]: 0.0235
- cell viability (log2) [7]: -0.0315
- cell viability (log2) [8]: 0.0823
- cell viability (log2) [9]: -0.0558
- cell viability (log2) [10]: 0.16
- cell viability (log2) [11]: -0.158
- cell viability (log2) [12]: 0.0664

SMILES: CC(=O)Oc1cc2c(c(C)c1OC(C)=O)CC=C1[C@@]2(C)CC[C@@]2(C)[C@@H]3C[C@](C)(C(=O)O)CC[C@]3(C)CC[C@]12C
- cell viability (log2) [17]: 0.0258
- cell viability (log2) [18]: 0.000386
- cell viability (log2) [19]: 0.0381
- cell viability (log2) [20]: 0.209

SMILES: CCN1CCN(CC(O)COc2cc(C)c(Cl)c(C)c2)CC1 (stereo not drawn)
- cell viability (log2) [17]: 0.082
- cell viability (log2) [18]: 0.0372
- cell viability (log2) [19]: 0.096
- cell viability (log2) [20]: 0.29

SMILES: CCCCCCCCCC(=O)N[C@@H](Cc1c[nH]c2ccccc12)C(=O)N[C@@H](CC(N)=O)C(=O)N[C@@H](CC(=O)O)C(=O)NC1C(=O)NCC(=O)N[C@@H](CCCN)C(=O)N[C@@H](CC(=O)O)C(=O)N[C@H](C)C(=O)N[C@@H](CC(=O)O)C(=O)NCC(=O)N[C@H](CO)C(=O)N[C@@H](C(C)CC(=O)O)C(=O)N[C@@H](CC(=O)c2ccccc2N)C(=O)OC1C (stereo partly drawn)
- cell viability (log2) [1]: -0.000338
- cell viability (log2) [2]: -0.000608
- cell viability (log2) [3]: 0.0186
- cell viability (log2) [4]: 0.0343
- cell viability (log2) [5]: 0.103
- cell viability (log2) [6]: 0.0444
- cell viability (log2) [7]: 0.0611
- cell viability (log2) [8]: 0.0124
- cell viability (log2) [9]: 0.0568
- cell viability (log2) [10]: 0.116
- cell viability (log2) [11]: -0.0118
- cell viability (log2) [12]: -0.0633
